Hit rate of the full screen: of about 63,000 compounds, about 1,100 (1.7%) were called active. Cut-off read from the data, not from the text of the source: active = cytotoxicity above about 50%; inactive = the rest. This excerpt belongs to a sample that is enriched for actives. Results with a measured potency or affinity are listed apart.
Test: HPDE-C7 pancreatic duct cell viability loss – fluorescence, HTS (AID 430);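 note: cells exposed to compound for 48 hours before viability readout; 0% = vehicle and 100% = reference cytotoxic drug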
Conditions: HPDE-C7 pancreatic duct cells viability, at 10 µM, active compounds read high

Row | SMILES | cytotoxicity
1 | O=C(Oc1cccc2cccnc12)c1cccc(-n2cnnn2)c1 | 20.3% (inactive)
2 | COc1cc(C2C(C#N)=C(N)Oc3cc(N)ccc32)cc(OC)c1OC (configuration not stated) | 58.5% (active)
3 | CCOC(=O)CN1C(=O)C(O)=C(C(C)=O)C1c1ccccc1 (configuration not stated) | -3.4% (inactive)
4 | COc1cc(NS(=O)(=O)c2cc(C)ccc2OC)c(OC)cc1Cl | -0.5% (inactive)
5 | Cc1nn(C(C)(C)C)c(OC(=O)C2CCCC2)c1S(=O)(=O)c1ccccc1 | -9.3% (inactive)
6 | CCOc1cccc(CN2CCN(c3cccc(C(F)(F)F)c3)CC2)c1O | -3.2% (inactive)
7 | COCCN1CSC(=S)N(Cc2ccco2)C1 | 50.6% (active)
8 | O=C(CSc1nc2ccccc2c(=O)n1Cc1ccco1)NCc1ccco1 | -1.8% (inactive)
9 | COc1ccc(-c2nnc3sc(-c4c(OC)cccc4OC)nn23)cc1 | 10.9% (inactive)
10 | N#Cc1cn(CC(=O)O)c2ccccc12 | -15.5% (inactive)
11 | COc1ccc(C)cc1NC(=O)c1nnn(Cc2cc(C)ccc2C)c1N | 7.5% (inactive)
12 | COc1cc(C2C(C(=O)c3ccc(C)o3)=C(O)C(=O)N2c2cc(C)on2)ccc1O (configuration not stated) | -0.7% (inactive)
13 | O=C(Nc1c2c(nn1-c1ccc(F)cc1)CSC2)c1ccc(S(=O)(=O)N2CCOCC2)cc1 | -9.4% (inactive)
14 | Cn1c(=O)oc2cc(S(=O)(=O)N3CCCC(C(=O)NCc4cccs4)C3)ccc21 (configuration not stated) | -3.9% (inactive)
15 | Cn1nccc1C(=O)NCCN1C(=O)OC(C)(C)C1(C)O (configuration not stated) | -1.1% (inactive)
16 | CC(=O)Nc1ccc(C(=O)CSc2nc3ccccc3n2CC(=O)N2CCCC2)cc1 | 5% (inactive)
17 | COc1cccc(/C(O)=C2/C(=O)C(=O)N(CCN3CCOCC3)C2c2cccnc2)c1 (configuration not stated) | -7.7% (inactive)
18 | Cc1ccc(S(=O)(=O)c2c(N)n(/N=C/c3ccco3)c3nc4ccccc4nc23)cc1C | 11.7% (inactive)
19 | COc1ccc(NC(=O)c2ccc(Cl)c(S(=O)(=O)N3CCc4ccccc4C3)c2)cn1 | 86.5% (active)
20 | O=C(CS(=O)(=O)c1ccccc1)N1CCCCCC1 | -5.2% (inactive)
21 | Cc1ccc(-c2cc(-c3cccc(F)c3)n[nH]2)c(O)c1 | 2.1% (inactive)

Row | SMILES | cytotoxicity
22 | O=c1c2c3nc4ccccc4nc3n(/N=C/c3ccco3)c2ncn1CCC1=CCCCC1 | 23% (inactive)
23 | O=C(Nc1ccncc1)c1cccc(F)c1 | -0.4% (inactive)
24 | COC(=O)c1ccc2c(c1)N(Cc1nc(-c3cccc(Cl)c3)oc1C)C(=O)C1CCCN21 (configuration not stated) | 40.7% (inactive)
25 | Cc1cc(C)n(CC(=O)n2c3c(c4ccccc42)CCCC3)n1 | -18.6% (inactive)
26 | COc1cc(C2C(C#N)=C(C)NC3=C2C(=O)c2ccccc23)cc(OC)c1OC (configuration not stated) | 76.3% (active)
27 | CN1CCN(Cc2nc3c(c(=O)[nH]c(=O)n3C)n2Cc2c(F)cccc2Cl)CC1 | -13.5% (inactive)
28 | COc1ccc(CCNC(=O)CSc2nnnn2Cc2ccc3c(c2)OCO3)cc1OC | -16.4% (inactive)
29 | COc1ccccc1NC(=O)Nn1cnnc1 | -17.6% (inactive)
30 | COCCOC(=O)c1[nH]c2c(c1C)C(=O)CC(c1ccccc1)C2 (configuration not stated) | 50.6% (active)
31 | O=C(O)C1CCN(C(=O)c2ccccc2C(=O)N2CCC(C(=O)O)CC2)CC1 | -9.9% (inactive)
32 | CC(C)Cn1c(N)c(C(=O)NCc2cccs2)c2nc3ccccc3nc21 | 63.9% (active)
33 | COC(=O)C1=C(C)N(c2cccc(Cl)c2)C(=O)C1 | -4.9% (inactive)
34 | CCNc1ccc2c(Cl)cc(=O)oc2c1 | -2% (inactive)
35 | CC(=O)c1sc(NC(=O)C=C(C)C)nc1C | 1.3% (inactive)
36 | Cc1nc2c3c(-c4ccccc4)c(-c4ccccc4)oc3ncn2n1 | -9.4% (inactive)
37 | COc1ccc2nc(NC(=O)CN(c3ccc(C)cc3)S(=O)(=O)c3c(C)nn(C)c3C)sc2c1 | 10.7% (inactive)
38 | Cc1cc(Nc2ccccc2)n(-c2nc3ccccc3[nH]2)n1 | 4% (inactive)
39 | CCc1cc2c(=O)c(-c3nc4ccccc4[nH]3)coc2cc1OC(=O)N1CCOCC1 | -31.2% (inactive)
40 | OCC(CO)(CO)N=Cc1c(O)ccc2ccccc12 | 58.9% (active)
41 | NC(=O)c1cc2ccc(O)cc2oc1=NCc1ccccc1 | -0.1% (inactive)
42 | CCN(CC)S(=O)(=O)c1cccc(C(=O)Nc2nncs2)c1 | -14.1% (inactive)

Row | SMILES | cytotoxicity
43 | CCOC(=O)CNc1ncnc2nc[nH]c12 | -3.5% (inactive)
44 | CCCCN(CC)S(=O)(=O)c1ccc(C(=O)Nc2nnc(CSC)o2)cc1 | 23.6% (inactive)
45 | O=C(Oc1ccc(Cl)c2cccnc12)N1CCOCC1 | 10.3% (inactive)
46 | Cn1cc(S(=O)(=O)Cc2ccc(F)cc2)c2ccccc21 | 8.8% (inactive)
47 | Cc1csc(NC(=O)C2CCC(C)(C(=O)O)C2(C)C)n1 (configuration not stated) | -12.1% (inactive)
48 | CN(c1nc(-c2ccccc2)cs1)C1CCS(=O)(=O)C1 (configuration not stated) | 4.5% (inactive)
49 | O=C(CSc1n[nH]c(-c2ccccc2)n1)c1ccc(O)c(O)c1 | -0.1% (inactive)
50 | CCN(C(=O)c1coc(=O)c(Br)c1)c1ccc2c(c1)OCO2 | 74.4% (active)
51 | O=C(Nc1ccc2c(c1)OCO2)C1CC(c2ccccc2Cl)=NO1 (configuration not stated) | 5.2% (inactive)
52 | O=C(Nc1ccc(-c2nc3ccccc3o2)cc1)c1ccc2c(c1)OCO2 | 2% (inactive)
53 | CCOc1cccc(C(=O)Nc2ccc(N(CC)CC)cc2)c1 | 79.8% (active)
54 | C=CCNC(=O)c1sc(=S)n(-c2ccc(C(=O)OCC)cc2)c1N | 2.1% (inactive)
55 | NC(=O)c1ccccc1NS(=O)(=O)Cc1ccc(Cl)cc1 | 0% (inactive)
56 | Fc1cccc(CSc2ncnc3c2oc2ccccc23)c1 | 12.4% (inactive)
57 | Cc1cc(C)c2c(=O)n(CC(=O)NCCCN3CCN(c4ccccc4F)CC3)sc2n1 | 88.5% (active)
58 | Cc1cccc(N(C(=O)Cn2nnc3ccccc32)C(C(=O)NCc2ccco2)c2ccncc2)c1 (configuration not stated) | 5.1% (inactive)
59 | COc1ccc2cc(CN(Cc3ccco3)Cc3nnnn3C3CCCCC3)c(=O)[nH]c2c1 | 23.1% (inactive)
60 | CCc1c(C)nc2ncnn2c1NCCc1ccc(OC)c(OC)c1 | 4.7% (inactive)
61 | CCCN1CN(Cc2ccco2)c2nc3ccccc3n2C1 | -15.1% (inactive)
62 | COc1ccc(CCn2c(N)c(C(=O)NCc3ccco3)c3nc4ccccc4nc32)cc1OC | 32.4% (inactive)

From PubChem BioAssay AID430 (Sanford-Burnham Center for Chemical Genomics, 2006)
